# Source: PubChem BioAssay (NCATS)
# Several values for one entry are separate records, joined by “and”; a condition that tells them apart may be missing. Identical values can stand only once. Records with an inconclusive call do not appear. A number with no mark means an inactive call. Activity calls are given as the source filed them. Calls come from the whole dose curve; as a rule, active = well fitted curve in the direction sought with a large enough effect; inconclusive = small, poorly fitted or top-dose-only effect, or another doubt; inactive = no such curve, though single readings can be large; an effect the other way counts as inactive or inconclusive.
# Biological target: Cytochrome P450 3A7 (Homo sapiens) (UniProt P24462)
# Test: Cytochrome P450 family 3 subfamily A member 7 (CYP3A7) small molecule antagonists: luciferase biochemical qHTS assay (AID 1963596); note: nearly all actives have a fitted effect of over 40% in size
# Details: P450-Glo CYP3A7 enzyme luminescence, 1 h; series mostly up to 57.4 µM; activity change, negative = inhibition: at the top concentration
# In short: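 Luminescence read-out (relative luminescence units) after 20 min with detection reagent, which stops the reaction. Enzyme, proluciferin substrate and compound preincubated 10 min, RT; NADPH regeneration system then started 1 h reaction. Ketoconazole as positive control.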
# % is set by controls: 0 for no effect and ±100 for the full control effect.
# Sequence of Cytochrome P450 3A7 (Homo sapiens) (P24462 whole entry, looked up): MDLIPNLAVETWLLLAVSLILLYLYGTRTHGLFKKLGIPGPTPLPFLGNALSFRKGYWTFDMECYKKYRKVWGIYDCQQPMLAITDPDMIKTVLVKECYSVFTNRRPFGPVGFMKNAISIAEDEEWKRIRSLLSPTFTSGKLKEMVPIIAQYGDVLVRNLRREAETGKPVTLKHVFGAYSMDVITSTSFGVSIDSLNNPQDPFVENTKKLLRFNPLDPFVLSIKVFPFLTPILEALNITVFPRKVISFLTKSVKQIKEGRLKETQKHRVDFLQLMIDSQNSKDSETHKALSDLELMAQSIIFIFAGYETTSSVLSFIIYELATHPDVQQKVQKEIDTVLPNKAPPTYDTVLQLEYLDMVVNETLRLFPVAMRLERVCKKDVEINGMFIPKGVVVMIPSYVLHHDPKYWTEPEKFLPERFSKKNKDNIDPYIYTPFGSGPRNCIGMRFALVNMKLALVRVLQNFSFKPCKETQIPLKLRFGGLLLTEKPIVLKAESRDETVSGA
Structure (SMILES),"activity change, negative = inhibition",Potency
CC(N)CCCC(C)(C)O (stereo not drawn),-4.06%,
Cc1ccc(C(C)C)c(O)c1,-10.4%,
CCN(CC)CC(=O)Nc1c(C)cccc1C,-27.1%,
CCCCCCCCCCCCCCCC(=O)OC(C)C,7.17%,
Cc1ccc(C(=O)C(C)CN2CCCCC2)cc1 (stereo not drawn),-11.1%,
CC(C)(C)NCC(O)COc1ccc(NC(=O)NC2CCCCC2)cc1 (stereo not drawn),-16.3%,
O=C(NN1CCCC1)NS(=O)(=O)c1ccc(Cl)cc1,-3.56%,
CCOC(N)=O,-0.648%,
CCCCCCCCCCCCCCC[C@H](O)[C@@H](N)CO,-21.5%,
CC(C)(Oc1ccc(Cl)cc1)C(=O)O,,inactive
O=[N+]([O-])c1nccn1CO[C@@H](CO)[C@H](O)CO,-6.18%,
CCOC(CN1CCN(CC(C)C(=O)c2ccccc2)CC1)c1ccccc1 (stereo not drawn),-21% [at 23.9 µM],
OC[C@H]1O[C@@H](Oc2ccc(O)cc2)[C@H](O)[C@@H](O)[C@@H]1O,-12.1%,
CN1CCC(N(Cc2cccs2)c2ccccc2)CC1,-29.4%,
Cc1cccc(C)c1NC(=O)c1cc(S(N)(=O)=O)c(Cl)cc1O,-16.5%,
CNC(=O)c1c(I)c(NC(=O)CCCCC(=O)Nc2c(I)c(C(=O)O)c(I)c(C(=O)NC)c2I)c(I)c(C(=O)O)c1I,-13.5%,
CCN(CC)CCCC(C)Nc1ccnc2cc(Cl)ccc12 (stereo not drawn),-24.4% [at 23.9 µM],
CC(=O)Nc1c(I)c(NC(C)=O)c(I)c(C(=O)O)c1I,-3.53%,

# Tested on: not listed separately
# Test: Cellular viability qHTS for adrenocortical cancer (ACC) cell line SW-13 (AID 1963989);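 note: cells grown in serum-free medium with ITS supplement; nearly all actives have a fitted effect of over 65% in size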
# Details: SW-13 ACC cells viability, CellTiter-Glo, 48 h; activity (max response): hits give low values
# In short: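 SW-13 cells in ITS-supplemented serum-free DMEM were plated overnight, then exposed for 48 h at 37C to compound titrations (up to 46 uM final). Viability was read by CellTiter-Glo luminescence; four-parameter logistic fits gave IC50 and efficacy.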
row,Structure (SMILES),activity (max response)
1,CC1(C)S[C@@H]2[C@H](NC(=O)C(c3ccccc3)S(=O)(=O)O)C(=O)N2[C@H]1C(=O)O (stereo partly drawn),8.35%
2,Cn1cc(S(C)=O)c(=O)c2ccc(F)cc21 (stereo not drawn),8.71%
3,CC(C)(C)c1ccc(C(=O)CCCCl)cc1,6.38%
4,Cc1cccc(C(=O)O)c1O,14.1%
5,CCCCN(CCN(CCCC)C(=O)N1CCOCC1)C(=O)N1CCOCC1,13.7%
6,CN/C(=C\[N+](=O)[O-])NCCSCc1csc(CN(C)C)n1,7.35%
7,O=C(O)c1cn(C2CC2)c2cc(Cl)c(F)cc2c1=O,13.4%
8,Cc1nc([N+](=O)[O-])cn1-c1ccc([N+](=O)[O-])cc1,-2.45%
9,CN(C)C(=O)CNC(=O)Cc1ccccc1,-6.74%
10,Cn1c(=O)c2c(ncn2CC(=O)O)n(C)c1=O,9.83%
11,O=C1CC2(CCCC2)CC(=O)N1,11.4%
12,CN=C(N)NC(=O)Nc1c(C)cccc1C,-3.82%
13,O=C(Nc1cccnc1)c1cc(-c2ccnc(F)c2)ccc1OCc1ccccc1,13.4%
14,C=CCN1C[C@H](C(=O)N(CCCN(C)C)C(=O)NCC)C[C@@H]2c3cccc4[nH]cc(c34)C[C@H]21,3.88%
15,O=C(Oc1ccccc1)c1cccc(C(=O)Oc2ccccc2)c1,-1.98%
16,CCOC(=O)c1ccc(O)cc1,9.4%
17,OCC(O)CS (stereo not drawn),8.13%
18,COc1ccccc1OCC1CNC(=O)O1 (stereo not drawn),12.9%
19,NCCO,7.88%
20,CCO/C([O-])=N/c1c[n+](N2CCOCC2)no1,-2.98%

row,Structure (SMILES),activity (max response)
1,O=C(O)CCc1nc2ccccc2[nH]1,0.871%
2,O=c1[nH]c(=O)n([C@H]2O[C@H](CO)[C@@H](O)[C@@H]2O)cc1/C=C\Br,-3.87%
3,CC(N)CCCC(C)(C)O (stereo not drawn),18.8%
4,Cc1ccc(C(C)C)c(O)c1,10.4%
5,CCN(CC)CC(=O)Nc1c(C)cccc1C,2.91%
6,CCCCCCCCCCCCCCCC(=O)OC(C)C,6.75%
7,Cc1ccc(C(=O)C(C)CN2CCCCC2)cc1 (stereo not drawn),-5.23%
8,CC(C)(C)NCC(O)COc1ccc(NC(=O)NC2CCCCC2)cc1 (stereo not drawn),5.25%
9,O=C(NN1CCCC1)NS(=O)(=O)c1ccc(Cl)cc1,2.56%
10,CCOC(N)=O,11.5%
11,CCCCCCCCCCCCCCC[C@H](O)[C@@H](N)CO,1.16%
12,CC(C)(Oc1ccc(Cl)cc1)C(=O)O,-3.02%
13,O=[N+]([O-])c1nccn1CO[C@@H](CO)[C@H](O)CO,-4.12%
14,CCOC(CN1CCN(CC(C)C(=O)c2ccccc2)CC1)c1ccccc1 (stereo not drawn),-8.86%
15,OC[C@H]1O[C@@H](Oc2ccc(O)cc2)[C@H](O)[C@@H](O)[C@@H]1O,-0.0454%
16,CN1CCC(N(Cc2cccs2)c2ccccc2)CC1,6.02%
17,Cc1cccc(C)c1NC(=O)c1cc(S(N)(=O)=O)c(Cl)cc1O,10.1%
18,CNC(=O)c1c(I)c(NC(=O)CCCCC(=O)Nc2c(I)c(C(=O)O)c(I)c(C(=O)NC)c2I)c(I)c(C(=O)O)c1I,-7.54%
19,CCN(CC)CCCC(C)Nc1ccnc2cc(Cl)ccc12 (stereo not drawn),0.695% and -16.4%
20,CC(=O)Nc1c(I)c(NC(C)=O)c(I)c(C(=O)O)c1I,2.04%
